Our source for the sensor-assay potency score (higher = more potent) values is the OligoGym collection.
Further: reference of the scale not given here.

The first test has as its target GTF2H5. The test is described as follows: pooled miR-30 sensor sort-seq; sequence = guide strand. The following applies: shRNA.
Sequence TACAGCAGAAACTGCTTCATGG came in with a sensor-assay potency score (higher = more potent) of -0.967. On the same count and under the same terms, for TCTGCTATTACAAAGACGTGAG the value was 0.353.

On to TTCTGCTATTACAAAGACGTGA, for which the sensor-assay potency score (higher = more potent) was -0.0161. Still for that read-out and setting: the same measure for TCTTGAATGATGAACTTCTTCC: -0.75. Same read-out and setting: for AATGATGAACTTCTTCCCCAGG the value was -1.25.

The target in the next test is GUCY2F. Described as above. The note with it: shRNA.
The sequence TAATGGTCAACACTGCATCATA showed a sensor-assay potency score (higher = more potent) of -1.31. The same measure, in the same setting: for TTTCACATCTTGATTTGTCAGT the value was -0.489; for TAAATTGAATTGTAGATGGTTC, -0.461; for TAATCTGGAAGCTTACACTGGC, 0.71.

In turn, TAATATTGGTCTTCTTCCCTTT showed a sensor-assay potency score (higher = more potent) of -0.067. The same measure, in the same setting: the same measure for TAGATGGTTCCAAACAACGGTG: -1.15; for TTCCATTTCCATTTGAATCTGT: 0.512; for TTGGTCGTTGTTCTGCAGCCTC: -0.834. On the same count and under the same terms, for TTGAATTGTAGATGGTTCCAAA the value was -0.33; for TGAAGAATTGTAACAGTGCTGA, -0.218. On the same count and under the same terms, the same measure for TTATAAAGTAAGCAAATCCATT: -1.1; for TTGAAGAATTGTAACAGTGCTG: 0.627.
